± gives the standard deviation of the averaged measurements.
The compounds below were run on Drosophila ezoana antennal basiconic sensillum ab7 (assay: odor-evoked OSN spike response (post minus pre-stimulus); higher = stronger neuronal excitation). Conditions: odor dilution: 10^-4.
Procedure: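 Single sensillum recordings from antennal basiconic sensilla of D. ezoana. A 500 ms pulse of odorant (10^-4 in mineral oil or DMSO) was delivered; the response is the change in action potential frequency between the 1 s pre- and post-stimulus windows (spikes/s).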
`CCOC(=O)CC(C)O` (centres undefined) [Ethyl-3-hydroxybutyrate] was tested, and the “odor-evoked OSN spike response” value was 80.1 ± 47 spikes/s. With `CCCCCC(=O)OCC` [ethyl hexanoate] the “odor-evoked OSN spike response” value was 74.4 ± 40 spikes/s. With `CCCCCC(C)=O` [2-heptanone] the “odor-evoked OSN spike response” value was 138 ± 39 spikes/s. In the case of `CCCCCCCC(C)=O` [2-nonanone], the “odor-evoked OSN spike response” value is reported as 66.8 ± 40 spikes/s. In the case of `C[C@H]1CCC[C@@]2(C)CCCC[C@]12O` [geosmin], the “odor-evoked OSN spike response” value is reported as 3.51 ± 21 spikes/s. `CCCCCCO` [1-hexanol] was tested, and the “odor-evoked OSN spike response” value was 53.6 ± 33 spikes/s. `CCCC(=O)CC` [3-hexanone] was tested, and the “odor-evoked OSN spike response” value was 53.1 ± 33 spikes/s. For `C=CC(O)CCCCC` (centres undefined) [1-octen-3-ol], the “odor-evoked OSN spike response” value was 107 ± 43 spikes/s. In the case of `CCOC(=O)C(C)O` (centres undefined) [Ethyl lactate], the “odor-evoked OSN spike response” value is reported as 60.2 ± 36 spikes/s. `CCCCCOC(C)=O` [pentyl acetate] was tested, and the “odor-evoked OSN spike response” value was 59.2 ± 30 spikes/s. With `CCCCC(C)=O` [2-hexanone] the “odor-evoked OSN spike response” value was 50.2 ± 29 spikes/s. In the case of `CC(=O)CCC=C(C)C` [6-methyl-5-hepten-2-one], the “odor-evoked OSN spike response” value is reported as 140 ± 40 spikes/s. In the case of `CCCCC(C)O` (centres undefined) [2-hexanol], the “odor-evoked OSN spike response” value is reported as 56.1 ± 29 spikes/s. `CCCCCCCC(C)O` (centres undefined) [2-nonanol] was tested, and the “odor-evoked OSN spike response” value was 52.3 ± 32 spikes/s.

— the supplement of paper PMC10477191
